HCV inhibitor – blocks hepatitis C virus; AID 651820; 340,000 tested, 3.4% active; Huh7.5.1 HCVcc-Cre infection, luciferase reporter, 44 h; Potency, µM (doses to about 41.8 µM), for the others: top-dose activity change, negative = inhibition, usual class: inhibitors; active means well fitted inhibition curve with a large enough effect; inconclusive means small, poorly fitted or top-dose-only effect, or another doubt; inactive means no such curve, though single readings can be large or run the other way; further: potency means the concentration at half of the fitted maximal effect
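Antiviral activity was scored by luciferase reporter output from cells infected with HCVcc-Cre (~0.5 moi) in presence of compound, 44 h infection period, cells seeded 1,000/well 4 h prior.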
FMDV antiviral – blocks foot and mouth disease virus. FMDV antiviral cell-based qHTS. Potency, µM (titrated, usually from 57.9 µM), inactives show at the highest dose activity change, negative = inhibition, usual class: inhibitors. 410,000 tested, 1.2% active. AID 1159524; calls by dose curve; tested in HEK293T cells; further: read-out not given here; potency means the concentration at half of the fitted maximal effect; nearly all actives have a fitted effect of over 45% in size
VACV mCherry inh – inhibitors of vaccinia virus infection (mCherry reporter signal); Potency, µM (highest dose often 36.5 µM), without a hit: top-dose activity change, negative = inhibition, hits mostly inhibitors; AID 720579; Vaccinia virus mCherry reporter infection, fluorescence; 310,000 tested, 0.63% active; calls by dose curve; tested in A549 cells; further: potency means the concentration at half of the fitted maximal effect; nearly all actives have a fitted effect of over 35% in size
HCMV inh – inhibitors of human cytomegalovirus | HFF cells, HCMV-luciferase reporter, 72 h; active compounds read low | activity change, negative = inhibition, % at 57.5 µM | 410,000 tested, 4.5% active; in the data active means activity change below about -60%; inconclusive means no clear call, values can overlap the other calls; inactive means above about -39%
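Human foreskin fibroblasts infected with luciferase-reporter HCMV at MOI 1 PFU/cell, compounds at two doses. Luciferase measured 72 h post infection; normalized to buffer-only basal and Salinomycin (10uM) controls.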
Vaccinia Venus – inhibitors of vaccinia virus (Venus reporter); Vaccinia virus Venus reporter expression, fluorescence; Potency, µM (series often up to 36.5 µM), inactives show at the top dose activity change, negative = inhibition, usual class: inhibitors; 330,000 tested, 0.46% active; AID 720580; calls by dose curve; tested in A549 cells; further: potency means the concentration at half of the fitted maximal effect; nearly all actives have a fitted effect of over 30% in size
Starred values were filed as active, the others as inactive; [ ] = dose if it differs, or a comment. Hits are enriched below; roughly 7.3% of the tested compounds scored in any of these assays. On the % scale 0 is the no-effect control and ±100 the full control effect.

Results for CC(C)N(Cc1ccccc1)C(=O)C1CCCN(c2ncnc3c2nc2n3CCCCC2)C1 (stereo unspecified) ?
HCV inhibitor: inconclusive; FMDV antiviral: inconclusive; HCMV inh: -60*

What do the screens show for `Cc1cc(/C=C(\C#N)C(=O)Nc2ccccc2)c(C)n1-c1ccc(C(=O)O)cc1`?
HCV inhibitor: inconclusive; FMDV antiviral: -24%; VACV mCherry inh: 3%; HCMV inh: -17; Vaccinia Venus: 11%

What do the screens show for `CN(C)c1ccc(/C=C/c2cc(Cl)nc3ccccc23)cc1`?
VACV mCherry inh: inactive; Vaccinia Venus: -17%

Results for CSc1nc(C(=O)N2CCc3c(cnc(C)c3CNC(=O)c3ccc4c(c3)OCO4)C2)cs1 ?
FMDV antiviral: 0%; VACV mCherry inh: -15%; Vaccinia Venus: -3%

How did Cc1ccc(C(=O)Nc2ccc3ccccc3n2)cc1 do in these assays?
HCV inhibitor: -12%; FMDV antiviral: -2%; VACV mCherry inh: -7%; HCMV inh: -102*; Vaccinia Venus: -10%

Results for CC(C)C[C@H]1COc2cc(Br)ccc2S(=O)(=O)N1 ?
FMDV antiviral: -28%; VACV mCherry inh: -3%; HCMV inh: -12; Vaccinia Venus: -16%

What do the screens show for `CN(C)c1cc[n+](CC(=O)Nc2ccc(Oc3ccccc3)cc2)cc1`?
HCV inhibitor: inconclusive; FMDV antiviral: -17%; VACV mCherry inh: -9%; HCMV inh: -98*; Vaccinia Venus: -26%

Results for COc1ccccc1NC(=O)C(C)Sc1nnc2ccc3ccccc3n12 (stereo unspecified) ?
FMDV antiviral: -15%; VACV mCherry inh: -12%; HCMV inh: -3; Vaccinia Venus: -11%

What do the screens show for `C=CC[C@H](CC(=O)N(CCO)Cc1ccccc1)C(=O)NC[C@@H](OC(=O)[C@@H](CC=C)Cc1ccc(F)cc1)c1ccccc1`?
HCV inhibitor: 7.9µM*; FMDV antiviral: inconclusive; VACV mCherry inh: -5%; HCMV inh: 42; Vaccinia Venus: inconclusive

Results for COc1ccc(OC)c(CNC(=O)C2CCCN(S(=O)(=O)N3CCC(C)CC3)C2)c1 (stereo unspecified) ?
HCV inhibitor: 9%; FMDV antiviral: -17%; HCMV inh: -24

What do the screens show for `O=S(=O)(c1ccccc1)N1N=C(c2ccc(O)cc2)CC1c1ccco1` (stereo unspecified)?
HCV inhibitor: 10µM*; FMDV antiviral: inconclusive; HCMV inh: inconclusive

Results for Cc1cccc(-c2cc3nc4c(c(N5CCC6(CC5)OCCO6)n3n2)CCCC4)c1 ?
HCV inhibitor: 10µM*; FMDV antiviral: 20%; VACV mCherry inh: -16%; HCMV inh: -4; Vaccinia Venus: -3%

Results for O=C1C2CC=CCC2C(=O)N1c1ccc(NCCc2ccc(O)cc2)c([N+](=O)[O-])c1 (stereo unspecified) ?
HCV inhibitor: 13µM*; FMDV antiviral: inconclusive; VACV mCherry inh: -30%; HCMV inh: 15; Vaccinia Venus: -17%

What do the screens show for `Cc1ccc(NC(=O)C(=Cc2ccc(C(=O)O)cc2)C(=O)Nc2ccc(C)cc2C)c(C)c1`?
HCV inhibitor: inconclusive; FMDV antiviral: 11µM*

Results for COc1ccc(NS(=O)(=O)c2ccc(C)c(NC(=O)CN3C(=O)NC4(CCCC4)C3=O)c2)cc1 ?
HCV inhibitor: -2%; FMDV antiviral: 36%; HCMV inh: -66*

Results for Cc1cccc(C(c2sc3nc(-c4ccco4)nn3c2O)N2CCN(Cc3ccccc3)CC2)c1 (stereo unspecified) ?
FMDV antiviral: -5%; VACV mCherry inh: -2%; HCMV inh: 70; Vaccinia Venus: -9%

How did Cc1nc(N2CCN(Cc3ccc4c(c3)OCO4)CC2)c2cc(-c3ccccc3)sc2n1 do in these assays?
HCV inhibitor: inconclusive; FMDV antiviral: -12%; VACV mCherry inh: inconclusive; HCMV inh: -3; Vaccinia Venus: -17%

What do the screens show for `COc1cccc(C(=O)Oc2c(Br)cc(Br)cc2/C=N/NC(=O)c2cc(C)[nH]n2)c1`?
HCV inhibitor: inconclusive; FMDV antiviral: -8%; VACV mCherry inh: inconclusive; HCMV inh: -97*; Vaccinia Venus: inconclusive

What do the screens show for `Cc1nn(C)c(C(=O)Nc2ccn(C34CC5CC(CC(C5)C3)C4)n2)c1[N+](=O)[O-]`?
HCV inhibitor: 8%; FMDV antiviral: inconclusive; VACV mCherry inh: -14%; HCMV inh: -62*; Vaccinia Venus: inconclusive

How did Cn1nc(C(F)(F)F)c(/C=N/OC(=O)c2ccccc2)c1Sc1ccc(Cl)cc1 do in these assays?
HCV inhibitor: inconclusive; FMDV antiviral: inconclusive; HCMV inh: -63*; Vaccinia Venus: -23%

How did CC1(C)Cc2c(sc3c2c(=N)n(Cc2ccco2)c(=O)n3Cc2ccc(F)cc2)CO1 do in these assays?
HCV inhibitor: inconclusive; FMDV antiviral: -21%; HCMV inh: -15; Vaccinia Venus: inconclusive

Results for COc1ccc2c(c1)CC(N1CCN(C)CC1)c1cc(OC)ccc1S2 (stereo unspecified) ?
HCV inhibitor: inconclusive; FMDV antiviral: inconclusive; VACV mCherry inh: inconclusive; HCMV inh: -64*; Vaccinia Venus: inconclusive

How did CCN(Cc1ccccc1)C(c1ccc(Cl)cc1)c1nnnn1C(C)(C)C (stereo unspecified) do in these assays?
HCV inhibitor: 8%; FMDV antiviral: inconclusive; HCMV inh: -97*; Vaccinia Venus: 2%

Results for Cc1ccc(NC(=O)c2sc(Cl)nc2C)c(C)c1 ?
HCV inhibitor: -1%; FMDV antiviral: 23%; VACV mCherry inh: 11µM*; HCMV inh: 6; Vaccinia Venus: inconclusive

Results for Cc1ccc(C)c(Nc2nc3c(S(=O)(=O)c4ccc(Br)cc4)nnn3c3ccsc23)c1 ?
FMDV antiviral: -16%; VACV mCherry inh: inconclusive; HCMV inh: -95*; Vaccinia Venus: inconclusive

What do the screens show for `CC1=C(C(=O)Nc2ccc(Cl)cc2)C(C(C)C)n2nc(SCc3ccc(Cl)cc3)nc2N1` (stereo unspecified)?
FMDV antiviral: -8%; VACV mCherry inh: -6%; HCMV inh: 8; Vaccinia Venus: -4%

How did CCCc1cc(=O)[nH]c(SCC(=O)CSc2nc(CCC)cc(=O)[nH]2)n1 do in these assays?
HCV inhibitor: 8%; FMDV antiviral: -27%; VACV mCherry inh: -24%[1.46 µM]; HCMV inh: -6; Vaccinia Venus: -17%

What do the screens show for `CCCC1=Nc2cc(C(=O)NCCCOCC)ccc2Sc2ccccc21`?
HCV inhibitor: inconclusive; FMDV antiviral: -14%; VACV mCherry inh: -26%; HCMV inh: -82*; Vaccinia Venus: inconclusive

Results for O=S(=O)(c1ccc(Cl)cc1)c1nc(-c2cccs2)oc1SCc1ccc(F)cc1 ?
FMDV antiviral: 19%; VACV mCherry inh: -15%; HCMV inh: -7; Vaccinia Venus: -21%

Results for COc1cccc(N(CC(=O)N2CCC(C)CC2)S(=O)(=O)c2ccc(C)cc2)c1 ?
FMDV antiviral: 53%; VACV mCherry inh: -7%; HCMV inh: -9; Vaccinia Venus: -10%

Results for O=C(NCc1cccc(C(F)(F)F)c1)C1C(=O)Nc2ccccc2C(=O)N1C1CCCC1 (stereo unspecified) ?
FMDV antiviral: 2%; VACV mCherry inh: 19%; HCMV inh: -8; Vaccinia Venus: -9%

High-throughput results deposited in PubChem by National Center for Advancing Translational Sciences (NCATS).
